Assay outcomes deposited in PubChem by National Center for Advancing Translational Sciences (NCATS).
PTHR1 ag: agonists of human PTHR1 parathyroid hormone receptor. Q03431. HEK293 GP2 PTHR1 cells, GloSensor cAMP luminescence, 1 h. Potency, µM (doses to about 115 µM), for the others: at the top dose activation, actives largely listed as activators. 410,000 tested, 0.075% active. AID 743266; further: nearly all actives have a fitted effect of over 55% in size
Target sequence (Q03431 whole entry, looked up): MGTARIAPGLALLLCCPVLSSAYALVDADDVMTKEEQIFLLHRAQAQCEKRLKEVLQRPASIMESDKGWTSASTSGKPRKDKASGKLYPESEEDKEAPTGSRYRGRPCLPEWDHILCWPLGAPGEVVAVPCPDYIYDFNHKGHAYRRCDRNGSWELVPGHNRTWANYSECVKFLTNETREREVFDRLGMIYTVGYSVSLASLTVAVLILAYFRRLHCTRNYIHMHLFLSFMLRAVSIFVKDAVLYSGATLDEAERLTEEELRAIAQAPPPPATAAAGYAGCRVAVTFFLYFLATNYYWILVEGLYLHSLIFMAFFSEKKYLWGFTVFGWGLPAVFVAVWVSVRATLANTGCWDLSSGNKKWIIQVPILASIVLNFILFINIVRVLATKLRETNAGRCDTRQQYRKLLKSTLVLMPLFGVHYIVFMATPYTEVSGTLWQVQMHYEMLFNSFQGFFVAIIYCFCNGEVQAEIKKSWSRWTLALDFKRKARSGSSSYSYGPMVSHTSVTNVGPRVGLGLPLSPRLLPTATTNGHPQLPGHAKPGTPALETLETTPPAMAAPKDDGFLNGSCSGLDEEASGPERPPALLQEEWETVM
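HEK-293-derived GP2 cells expressing PTHR1 and a GloSensor cAMP reporter, 3,000/well, plated overnight, given luciferin plus IBMX (each 0.5 mM as added) for 1 h at 37 °C, then compound for 1 h at 37 °C. Luminescence was read after 15 min at room temperature.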
GLP1R cytotox: cytotoxic in the GLP-1 receptor inverse agonist counter-screen; Potency, µM (doses to about 38.3 µM), inactives show at the highest dose activity change, negative = inhibition, hits mostly inhibitors; AID 624418; HEK293 cAMP-luciferase reporter cells, luminescence, 24 h; 410,000 tested, 0.13% active;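 further: loss of luciferase light is scored as toxicity; on the % scale 0 is the no-effect control and ±100 the full control effect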
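A 23 nL compound transfer followed 12 hours of cell culture at 37 deg C; exposure then lasted 24 hr. Luciferase assay detection reagent was dispensed and plates read for luminescence after a 12 min room-temperature wait.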
GLP-1R inv ag: GLP-1 receptor (human) inverse agonism; P43220; HEK293 GLP-1R CRE-luciferase, luminescence, 24 h; GLP-1R form is constitutively active; Potency, µM (highest dose often 38.3 µM), for inactives: at the highest dose activity change, negative = inhibition, hits mostly inhibitors; 410,000 tested, 1.6% active; AID 624417; further: on the % scale 0 is the no-effect control and ±100 the full control effect; nearly all actives have a fitted effect of over 55% in size
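HEK293 cells stably co-expressing a cAMP-responsive luciferase reporter and constitutively active GLP-1R were seeded, incubated 12 h, then exposed to compounds for 24 h at 37 C. Luminescence was read 12 min after detection reagent; inverse agonists lower signal.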
GLP1R ag: activates the human GLP-1 receptor; Potency, µM (highest dose often 45.6 µM), without a hit: at the top dose activation, usual class: activators; AID 624172; 380,000 tested, 0.007% active; HEK293 GLP-1R CRE-luciferase, luminescence, 4-6 h; cells express a hypersensitive GLP-1R form; P43220; further: % of control where 0% means no effect
* marks the source's active call; other numbers are inactive results; i = inactive; ? = inconclusive; / = not tested or not shown; [ ] = dose if it differs, or a comment. This is a sample that favours compounds with a hit; in the whole collection about 1.7% have one here. The call rests on the fitted dose curve; in most records, active means well fitted curve in the direction sought with a large enough effect; inconclusive means small, poorly fitted or top-dose-only effect, or another doubt; inactive means no such curve, though single readings can be large; an effect the other way counts as inactive or inconclusive. Potency means the concentration at half of the fitted maximal effect.

SMILES	PTHR1 ag	GLP1R cytotox	GLP-1R inv ag	GLP1R ag
CCc1cccc(C)c1NC(=O)CN(C)Cc1cccc(F)c1	i	-3%	8.9µM*	4%
Cc1nc(N2CCN(c3ccccn3)CC2)c2c(C)c(C(=O)Nc3c(F)cc(F)cc3Br)sc2n1	i	-1%	4.5µM*	-5%
CCN(CC#CCC(O)(c1ccccc1)C1CCCC1)C(C)C (stereo unspecified)	22%[57.5 µM]	-30%	11µM*	-7%
CC(NC(=O)COC(=O)CCNC(=O)c1ccco1)C12CC3CC(CC(C3)C1)C2 (stereo unspecified)	5%[57.5 µM]	-5%	52%	22%
COc1ccc(Br)cc1/C=C/C(=O)Nc1ccc2ccccc2c1	-6%	12%	-12%	-3%
CCC[C@]1(CCc2ccccc2)CC(O)=C([C@H](CC)c2cccc(NS(=O)(=O)c3ccc(C(F)(F)F)cn3)c2)C(=O)O1	/	/	/	-1%
CC[C@H](CO)Nc1nc(Nc2cccc(Cl)c2)c2ncn(C(C)C)c2n1	-8%	?	?	-16%
CCCCCCN1C[C@H](n2cc(-c3ccc(F)cc3)nn2)[C@@H](O)C[C@@H]1c1ccc(OC)cc1	-19%	4%	-31%	-5%
C=CCN=c1scc(-c2ccc(F)cc2)n1/N=C/c1ccccn1	-26%	-1%	?	?
O=C(CCC1N=C2c3ccccc3N=C(SCC(=O)Nc3ccc(F)cc3)N2C1=O)NCc1ccco1 (stereo unspecified)	14%	-13%	9%	/
O=C(Cc1ccc(Br)cc1)N1CCN(c2ccccc2O)CC1	i	-21%	11µM*	1%
Cc1ccc2nc(-c3ccccc3)cc(C(=O)N3CCc4ccccc4C3)c2c1	-54%	1%	?	-8%
CN(C)CCCNc1oc(-c2ccc(Cl)cc2)nc1C#N	-8%[57.5 µM]	-8%	5µM*	-11%
CCCCn1c2ccc(F)cc2c2nnc(SCCN(CC)CC)nc21	-34%	2%	21%	8%
CCCCC1=NN(C(=O)c2ccco2)C(O)(C(F)(F)F)C1 (stereo unspecified)	i	?	2.2µM*	6%
CCOC(=O)c1c(CSc2ccc(CC)cc2)oc2ccc(O)c(CN(C)C)c12	-11%	?	2.5µM*	18%
COc1ccccc1C(c1c(N)n(C)c(=O)n(C)c1=O)C(C)[N+](=O)[O-] (stereo unspecified)	i	-8%	-1%	6%
c1ccc(CNCCC(Cc2ccccc2)c2ccco2)cc1 (stereo unspecified)	-10%	?	8.9µM*	-6%
COC(=O)/C=C/C(=O)Nc1cccc(C(F)(F)F)c1	-12%	?	7.9µM*	8%
CCc1ccc2oc(-c3ccc(OC)cc3)cc(=Nc3cccc(C(=O)O)c3)c2c1	-48%	5%	?	-1%
CCOC(=O)c1c(C)[nH]c(CCC(=O)NCc2ccccc2C)c1C	i	-5%	7%	/
O=[N+]([O-])c1ccc2c(c1)C(N1CCOCC1)/C(=C/COc1ccc3ccccc3c1Br)O2 (stereo unspecified)	i	0%	2.8µM*	-4%
Cc1ccc(N2C(=O)c3ccccc3C2Nc2ccccc2)nc1 (stereo unspecified)	-8%	8%	?	9%
O=C(COCc1cc(-c2ccco2)on1)Nc1ccc(OC(F)(F)F)cc1	i	-7%	-11%	/
Cc1ccc(C(=O)O/N=C(\N)c2ccccn2)c(Cl)c1	-32%	?	1.1µM*	-8%
SMILES	PTHR1 ag	GLP1R cytotox	GLP-1R inv ag	GLP1R ag
Cc1ccc(CNC(=O)c2ccc(C)c(S(=O)(=O)N3CCCCC3)c2)cc1	-11%	-31%	?	11%
CNC(=S)N/N=C/c1cc(C)ccc1C	i	?	?	7%
Cc1cc(C(=O)N[C@H](c2ccccc2)[C@@]2(C)C[C@@H]2[C@@H](C)C(=O)Nc2ccc3ccccc3c2)n(C)n1	-56%	-21%	10µM*	11%
CC1(Cc2ccccc2Cl)C(=O)Nc2ccc(OC(F)(F)F)cc21 (stereo unspecified)	-13%	4%	10µM*	0%
CCCCSc1nc2c([nH]1)c(=O)n(C)c(=S)n2C	-34%	-5%	6%	0%
CCCNC(=O)c1onc(CSc2ccccc2)c1C(=O)NCCC	-18%	7%	?	-4%
COc1ccc(-c2cn[nH]c2-c2ccc(OC)cc2O)cc1	i	?	10µM*	-2%
COc1cc(CNC(=O)c2cccc(COc3ccc(Cl)cc3)c2)cc(OC)c1	i	-17%	3.2µM*	-10%
Cc1cccc(C(=O)N2CCC(=O)N([C@H](COCc3cccc(C(F)(F)F)c3)Cc3ccccc3)CC2)c1	-33%	?	11µM*	0%
O=C(NCc1cc(C(F)(F)F)cc(C(F)(F)F)c1)C1CC(c2ccccc2[N+](=O)[O-])=NO1 (stereo unspecified)	-65%	8%	10µM*	1%
COc1ccc(-c2cn3cccnc3n2)cc1NC(=O)Nc1ccc(Cl)cc1	i	3%	-27%	/
C=CCc1cc(Cl)ccc1OCCNCCN1CCOCC1	i	13%	10µM*	-2%
CN(C(=O)COC(=O)C12CC3CC(CC(Cl)(C3)C1)C2)C1(C#N)CCCCC1	-43%	-36%	13µM*	-5%
O=C(Cc1ccc(Cl)cc1)Oc1cccc2cccnc12	?	2.5µM*	-1%	22%
CCOC(=O)c1ccc(NC(=O)CSc2ccc3ccccc3n2)cc1	-19%	2%	-29%	/
CN(CCOc1ccc(F)cc1)Cc1ccccc1	-20%	-4%	0%	19%
COc1ccc2c(c1)CCc1c-2n[nH]c1C(=O)NCCC(C)C	-91%	-2%	7.9µM*	-3%
C/C(=N\NC(=S)NC(C)C)c1ccc2c(c1)OCCO2	-91%	4.5µM*	10µM*	7%
O=C(CCc1cn(Cc2ccccc2Cl)c2ccccc12)NC1CCCCC1	-11%	-19%	10µM*	/
Cc1cccc(C(=O)Nc2ccc(C(=O)Nc3ccc(O)cc3)cc2)c1	i	?	2.8µM*	-4%
COCCCNC(=O)CSc1nc2cc3c(cc2c(=O)n1CCCCCC(=O)NCc1ccc2c(c1)OCO2)OCO3	i	4%	6%	/
O=C(COc1ccc(Br)cc1Cl)NC(=O)NC1CCCC1	-39%	0%	3.5µM*	12%
CCN(Cc1ccccc1)C(c1ccncc1)c1nnnn1C(C)(C)C (stereo unspecified)	i	1%	0%	-7%
O=C(c1cc2ccc3cccnc3c2[nH]1)N1CCCCC1	-92%	4%	6.3µM*	/
